# Assay results reported in PubChem BioAssay (NCI).
# Compounds without any hit were thinned out: in the full panel of roughly 79,000, 15% have a hit. A number with no mark means an inactive call. The source made the active and inactive calls. No stated cut-off is given here; in the data, active means growth inhibition above about 70%; inactive means the rest.
# Experiment: NCI Yeast Anticancer Drug Screen. Data for the cln2 rad14 strain (AID 165);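 further: 0% = growth equal to vehicle treated cultures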
# Settings: S. cerevisiae cln2 rad14 strain, at 50.0 µM, active compounds read high
# Method in brief: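 Compounds are applied to the cln2 rad14 yeast strain, and growth is then compared with that of vehicle-treated cultures to give inhibition.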
row,SMILES,growth inhibition
1,O=C(Nc1ccc2c(c1)OCO2)O/N=C\c1ccccn1,57.4%
2,COc1ccc(C(O)/C(=C/n2ccnc2)c2ccccc2)cc1OC (stereo not given),-5.85%
3,CC(C)N(CCn1c2c3ccccc3ccc2c2oc(=O)c3ccccc3c21)C(C)C,12%
4,CCOC(=O)c1cnc2n(c1=O)[C@H]1CCCC[C@@H]1N2,9.75%
5,O=[N+]([O-])c1ccc(COP(=O)(OCc2ccc([N+](=O)[O-])cc2)OCc2ccc([N+](=O)[O-])cc2)cc1,-46.5%
6,NNc1ncnc2c1ncn2Cc1ccccc1,-2.05%
7,CC(=O)CC(C)(C)NNS(=O)(=O)c1ccc(C)cc1,-20.9%
8,CCCCCCn1cnc2c(=S)nc[nH]c21,7.45%
9,C/C(CCc1ccccc1)=N/Nc1ccc([N+](=O)[O-])cc1[N+](=O)[O-],0.05%
10,O=C(C#Cc1ccccc1)[O][Sn]([c]1ccccc1)([c]1ccccc1)[c]1ccccc1,99.2% (active)
11,COc1ccc(CCCc2cc3c(cc2OC)OCO3)cc1,-8.65%
12,O=C(O)c1ccc(Cl)c(C(=O)O)c1,3.15%
13,CCC1([N+](=O)[O-])CC2C=CC1C2 (stereo not given),-4.15%
14,O=C1CSC(/C(=C\c2ccc(Cl)cc2)c2nc3ccccc3[nH]2)=N1,11.7%
15,CC1CCOC(c2ccccc2Cl)O1 (stereo not given),-12.1%
16,CN1C(=O)C(=O)OC1=C(c1ccccc1)c1ccccc1,-30.9%
17,c1cc2c3c(cccc3c1)N=S=N2,-62.6%
18,C[C@]12CC[C@@H]3c4ccc(OCCCO)c([N+](=O)[O-])c4CC[C@H]3[C@@H]1CCC2=O,12.4%
19,C=CC1CNCCC1CC(=O)OCC (stereo not given),-12.4%
20,NC1=NS(=O)(=O)Nc2nc(-c3ccccc3)c(-c3ccccc3)nc21,-0.85%
21,COC(=O)C(/C(=N/N)C(=O)Nc1cccc(O)c1)c1nc2ccccc2[nH]c1=O (stereo not given),-15.2%
22,NCCNc1ncnc2ccc(Cl)cc12,-30.5%
23,Fc1ccc(Cl)c2cccnc12,-33.7%
24,CC(C)=CC(=O)OC(C)(C)C,6.1%
25,CC(=O)Oc1ccccc1C(OC(C)=O)OC(C)=O,-20.1%

# Experiment: NCI Yeast Anticancer Drug Screen. Data for the bub3 strain (AID 167)
# Settings: S. cerevisiae bub3 mutant strain, at 50.0 µM, active compounds read high
# Method in brief: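 Part of a panel of yeast mutants defective in DNA damage repair or cell cycle regulation. Each strain is grown with compound, and inhibition is calculated relative to solvent-treated cultures.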
row,SMILES,growth inhibition
1,CCCCCCCN1C=CCC(S(=O)(=O)N2CCOCC2)=C1,-16.8%
2,COC(=O)C(C)(C)N=CN(C)C,-27.9%
3,N#CCCOCC(OCCC#N)C(OCCC#N)C(OCCC#N)C(COCCC#N)OCCC#N (stereo not given),6.8%
4,CC(C)CN(CC(=O)Nc1cccc(Cl)c1)CC(C)C,5.25%
5,CCCNC(=O)Oc1ccccc1C(N)=O,8%
6,CC(=O)CC(=O)CCCCC(=O)O,-5.6%
7,NC1=NC2(COC(c3ccccc3)(c3ccccc3)c3ccccc3)OC(COC(c3ccccc3)(c3ccccc3)c3ccccc3)C(O)C2O1 (stereo not given),34.4%
8,O=NNc1nc2ncccc2cc1-c1ccccc1Cl,-22.2%
9,CC(C)=CCC1=C(O)[C@@](O)(CC=C(C)C)C(=O)C(C(=O)CC(C)C)=C1O,35.2%
10,C/C(CC(C)C)=N/Nc1ccc([N+](=O)[O-])cc1[N+](=O)[O-],19.9%
11,CCOC(=O)NC(NC(=O)OCC)c1ccc(Cl)cc1Cl,7.2%
12,NC1=Nc2cc(Cl)ccc2Sc2nc3ccccc3n21,10.9%
13,C=C1C(=O)O[C@H]2[C@H]1[C@H](OC(=O)/C(C)=C\C)CC(=C)[C@@H]1[C@H](O)[C@H]3O[C@@]3(C)[C@@]12O,-5.95%
14,Cc1cc(Br)c(I)c([N+](=O)[O-])c1,7.45%
15,N#C/C(=C\c1c(S(=O)(=O)O)sc2ccccc12)C(N)=O (tested in a mixture with another compound),-0.9%
16,O=C(Nc1ccc2c(c1)OCO2)O/N=C\c1ccccn1,9.4%
17,COc1ccc(C(O)/C(=C/n2ccnc2)c2ccccc2)cc1OC (stereo not given),-7.65%
18,CC(C)N(CCn1c2c3ccccc3ccc2c2oc(=O)c3ccccc3c21)C(C)C,-2.95%
19,CCOC(=O)c1cnc2n(c1=O)[C@H]1CCCC[C@@H]1N2,8.7%
20,O=[N+]([O-])c1ccc(COP(=O)(OCc2ccc([N+](=O)[O-])cc2)OCc2ccc([N+](=O)[O-])cc2)cc1,25.3%

row,SMILES,growth inhibition
1,NNc1ncnc2c1ncn2Cc1ccccc1,-22.6%
2,CC(=O)CC(C)(C)NNS(=O)(=O)c1ccc(C)cc1,5.35%
3,CCCCCCn1cnc2c(=S)nc[nH]c21,-0.65%
4,C/C(CCc1ccccc1)=N/Nc1ccc([N+](=O)[O-])cc1[N+](=O)[O-],13.4%
5,O=C(C#Cc1ccccc1)[O][Sn]([c]1ccccc1)([c]1ccccc1)[c]1ccccc1,99.1% (active)
6,COc1ccc(CCCc2cc3c(cc2OC)OCO3)cc1,35.6%
7,O=C(O)c1ccc(Cl)c(C(=O)O)c1,-11.7%
8,CCC1([N+](=O)[O-])CC2C=CC1C2 (stereo not given),-21.7%
9,O=C1CSC(/C(=C\c2ccc(Cl)cc2)c2nc3ccccc3[nH]2)=N1,12.2%
10,CC1CCOC(c2ccccc2Cl)O1 (stereo not given),-9.3%
11,CN1C(=O)C(=O)OC1=C(c1ccccc1)c1ccccc1,-17.6%
12,c1cc2c3c(cccc3c1)N=S=N2,20.9%
13,C[C@]12CC[C@@H]3c4ccc(OCCCO)c([N+](=O)[O-])c4CC[C@H]3[C@@H]1CCC2=O,-0.5%
14,C=CC1CNCCC1CC(=O)OCC (stereo not given),4.45%
15,NC1=NS(=O)(=O)Nc2nc(-c3ccccc3)c(-c3ccccc3)nc21,2.6%
16,COC(=O)C(/C(=N/N)C(=O)Nc1cccc(O)c1)c1nc2ccccc2[nH]c1=O (stereo not given),-39.1%
17,NCCNc1ncnc2ccc(Cl)cc12,-38.8%
18,Fc1ccc(Cl)c2cccnc12,3.95%
19,CC(C)=CC(=O)OC(C)(C)C,7.05%
20,CC(=O)Oc1ccccc1C(OC(C)=O)OC(C)=O,2.05%
